Reference: the supplement of paper PMC6805474

Assays:
[1] = tested on: Schistosoma mansoni schistosomula (LE); assay: XTT viability relative to DMSO control; higher = more viable (less active); conditions: 72 h; 10 µM
Protocol: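 XTT/PMS was then added for a further 24 h (72 h total) and A450 was read. % viability = (sample - heat-killed control)/(DMSO control - heat-killed control) x 100, from duplicate wells in two independent experiments.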

[2] = tested on: Schistosoma mansoni schistosomula (NMRI); assay: phenotypic severity score (0-4); higher = more antischistosomal effect, active = 2 or more; conditions: 10 µM
[3] = tested on: Schistosoma mansoni schistosomula (Liberian); assay: drug effect (1 - score/DMSO control score) (fraction); higher = more antischistosomal effect, active = 0.5 or more; extreme values may be limits of the assay; conditions: 10 µM
Summary of the method: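 Schistosomula of the Liberian strain of Schistosoma mansoni were mechanically transformed from cercariae, pre-incubated for at least 12 h, and placed at 50 per well in flat-bottom 96-well plates with Medium 199 containing 5% FCS. Compounds were tested in duplicate at 10 µM at 37 °C and 5% CO2, alongside wells holding 0.1% DMSO. Parasites were scored visually at 10× after 24, 48 and 72 h on a quarter-point scale running from 3 (normal) to 0 (dead). Drug effect came from the mean test-well score relative to the mean DMSO-well score, with negative values set to zero and plates accepted only when the DMSO wells averaged at least 2.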
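Wherever phenotypic severity score (0-4) is given: visual microscopic scoring of shape, motility and density changes versus 0.5% DMSO solvent controls, one point per descriptor, degeneracy or death scored 4, mean of duplicate wells.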

Structure (SMILES)	XTT viability [1] [%]	phenotypic severity score ([2]; 24 h)	phenotypic severity score ([2]; 48 h)	phenotypic severity score ([2]; 72 h)	drug effect ([3]; 24 h)	drug effect ([3]; 48 h)	drug effect ([3]; 72 h)
O=C(Nc1nnc(S)s1)c1cc(Br)ccc1Cl	91.7	0 (inactive)	0 (inactive)	0 (inactive)	0.05 (inactive)	0.027 (inactive)	0.0909 (inactive)
CC(C(=O)N1CCCC1)N1CCN(S(=O)(=O)c2ccc(C(C)(C)C)cc2)CC1 (configuration not stated)	109	1 (inactive)	0 (inactive)	0 (inactive)	0.05 (inactive)	0.027 (inactive)	0.0909 (inactive)
Cc1cc(NC(=O)c2ccc(S(=O)(=O)N(Cc3ccccc3)C(C)C)cc2)no1	106	1 (inactive)	0 (inactive)	0 (inactive)	0.135 (inactive)	0.444 (inactive)	0.25 (inactive)
C[C@H](C(N)=O)N1CCCC[C@@H]1c1ccc(OCc2cccc(F)c2)cc1	88.1	0 (inactive)	0 (inactive)	0 (inactive)	0.2 (inactive)	0.444 (inactive)	0.5 (active)
Clc1cccc(C(c2ccc(CN3CCNCC3)cc2)n2ccnc2)c1 (configuration not stated)	76.1	1 (inactive)	1 (inactive)	4 (active)	0.405 (inactive)	0.667 (active)	0.875 (active)
CC(C)(C)n1nc(-c2ccccc2)c2c(N)ncnc21	106	1 (inactive)	0 (inactive)	0 (inactive)	0.182 (inactive)	0.2 (inactive)	0.127 (inactive)
CCS(=O)(=O)N(Cc1ccco1)Cc1cc2ccc(C)cc2nc1O	55.5	0 (inactive)	1 (inactive)	0 (inactive)	0.2 (inactive)	0.333 (inactive)	0.5 (active)
CC(C)C(Oc1cccc2ccccc12)C(=O)O (configuration not stated)	108	0 (inactive)	0 (inactive)	0 (inactive)	< 0 (inactive)	< 0 (inactive)	0.0556 (inactive)
Nc1ccc2ncnc(Nc3ccc(OCc4cccc(F)c4)c(Cl)c3)c2c1	55.9	4 (active)	4 (active)	4 (active)	0.3 (inactive)	0.622 (active)	0.879 (active)
CCCc1ccc(S(=O)(=O)Nc2ccc(CN3CCN(CC4CC4)CC3)cc2)cc1	108	0 (inactive)	0 (inactive)	0 (inactive)	0.15 (inactive)	0.167 (inactive)	0.375 (inactive)
COc1ccc(-c2onc(C(F)(F)F)c2-c2ccc(Cl)cc2)c(O)c1	0.0885	0 (inactive)	0 (inactive)	0 (inactive)	0.15 (inactive)	0.167 (inactive)	0.188 (inactive)
CC(C)(C)OC(=O)N1CCN(c2nccc(-c3ccc(-c4ccc(Cl)cc4)s3)n2)CC1	93.7	0 (inactive)	0 (inactive)	0 (inactive)	0.182 (inactive)	0.15 (inactive)	0.182 (inactive)
C[C@H](C(N)=O)N1CCCC[C@H]1c1ccc(OCc2cccc(F)c2)cc1	118	0 (inactive)	0 (inactive)	0 (inactive)	0.05 (inactive)	0.0811 (inactive)	0.212 (inactive)
Cc1ccccc1CN1CCC(O)(c2ccc(Cl)c(C(F)(F)F)c2)CC1	71.1	2 (active)	0 (inactive)	1 (inactive)	0.1 (inactive)	0.0556 (inactive)	0.188 (inactive)
COC(=O)c1ccc(F)cc1NS(=O)(=O)c1cccc(-c2cnn(Cc3ccccc3)c2)c1	89.1	1 (inactive)	1 (inactive)	1 (inactive)	0.409 (inactive)	0.45 (inactive)	0.455 (inactive)
CN1CCN(c2cc(-c3ccc(F)cc3)nc(-c3ccncc3)n2)CC1	63	0 (inactive)	0 (inactive)	0 (inactive)	0.182 (inactive)	0.35 (inactive)	0.345 (inactive)
CN1CCCC1CCO[C@](C)(c1ccccc1)c1ccc(Cl)cc1 (some centres not stated)	46.6	2 (active)	4 (active)	4 (active)	0.9 (active)	1 (active)	1 (active)
CC(C)n1nc(-c2cc3c(Cl)cccc3[nH]2)c2c(N)ncnc21	54.3	4 (active)	4 (active)	4 (active)	0.55 (active)	0.667 (active)	1 (active)
O=C(NC1CC1)c1ccc(N2CCC(Cc3ccccc3)CC2)nc1	91.1	0 (inactive)	0 (inactive)	0 (inactive)	0.1 (inactive)	0.0811 (inactive)	0.167 (inactive)
Nc1ncc(-c2cn[nH]c2)cc1-c1nc2cc(Cl)cnc2[nH]1	94.4	0 (inactive)	0 (inactive)	0 (inactive)	< 0 (inactive)	< 0 (inactive)	0.0556 (inactive)
FC(F)(F)c1cc(NCCc2ccccc2)nc(-c2ccccn2)n1	58.7	1 (inactive)	2 (active)	4 (active)	0.05 (inactive)	0.514 (active)	0.394 (inactive)

Structure (SMILES)	XTT viability [1] [%]	phenotypic severity score ([2]; 24 h)	phenotypic severity score ([2]; 48 h)	phenotypic severity score ([2]; 72 h)	drug effect ([3]; 24 h)	drug effect ([3]; 48 h)	drug effect ([3]; 72 h)
O=C(Cn1ccnc1[N+](=O)[O-])NCc1ccccc1	89.2	0 (inactive)	0 (inactive)	0 (inactive)	0.15 (inactive)	0.243 (inactive)	0.222 (inactive)
CNC1C(OC2C(OC3C(O)C(O)C(NC(=N)N)C(O)C3NC(=N)N)OC(C)C2(O)C=O)OC(CO)C(O)C1O (configuration not stated)	93	0 (inactive)	0 (inactive)	0 (inactive)	0.182 (inactive)	0.1 (inactive)	0.0727 (inactive)
O=C(NCCc1ccn(-c2ccccc2)n1)C1CCCCC1	74.1	0 (inactive)	0 (inactive)	0 (inactive)	0.136 (inactive)	< 0 (inactive)	0.0526 (inactive)
Cc1ccc(-c2nc(CN(Cc3ccccn3)C(C)C)cs2)o1	84.4	0 (inactive)	1 (inactive)	0 (inactive)	0.05 (inactive)	0.222 (inactive)	0.389 (inactive)
CC(Oc1ccccc1)C(=O)Nc1nc(-c2ccccn2)cs1 (configuration not stated)	59.4	2 (active)	0 (inactive)	4 (active)	0.297 (inactive)	0.5 (active)	0.625 (active)
CC1=Nc2ccc(Cl)cc2C(c2ccccc2)N1CCNC(=O)CN(C)C (configuration not stated)	113	0 (inactive)	0 (inactive)	0 (inactive)	0.35 (inactive)	0.333 (inactive)	0.375 (inactive)
Nc1nc(N)c2c3c(sc2n1)CN(Cc1ccccc1)CC3	131	0 (inactive)	0 (inactive)	0 (inactive)	0.15 (inactive)	0.278 (inactive)	0.438 (inactive)
CO[C@H]1/C=C/O[C@@]2(C)Oc3c(C)c(O)c4c(O)c(/c(=C/NN5CCN(C)CC5)c(O)c4c3C2=O)=N\C(=O)/C(C)=C\C=C/[C@H](C)[C@H](O)[C@@H](C)[C@@H](O)[C@@H](C)[C@H](OC(C)=O)[C@@H]1C	116	0 (inactive)	0 (inactive)	0 (inactive)	0.0455 (inactive)	0.05 (inactive)	0.105 (inactive)
Cc1cc(OCC(=O)Nc2ccc(C(C)C)cc2)n(C)c(=O)c1C#N	82.3	0 (inactive)	0 (inactive)	0 (inactive)	0.1 (inactive)	0.0556 (inactive)	< 0 (inactive)
NC(=O)c1cc(Br)ccc1OCCOc1ccccc1	110	1 (inactive)	1 (inactive)	2 (active)	< 0 (inactive)	< 0 (inactive)	< 0 (inactive)
CC(C)(C)OC(=O)N1CCN(c2cc(-c3ccc(Oc4ccccc4)cc3)n[nH]2)CC1	66.1	0 (inactive)	0 (inactive)	0 (inactive)	0.0526 (inactive)	0.167 (inactive)	0.25 (inactive)
Cc1ccc2cc(C3NC(=O)c4ccccc4N3)c(Cl)nc2c1 (configuration not stated)	99	0 (inactive)	0 (inactive)	1 (inactive)	0.05 (inactive)	0.0811 (inactive)	0.111 (inactive)
O=C(Nc1ccnc(-c2cccnc2)n1)c1cc(C(F)(F)F)cc(C(F)(F)F)c1	91	0 (inactive)	0 (inactive)	0 (inactive)	0.1 (inactive)	0.0811 (inactive)	0.111 (inactive)
CC(C)C(C(=O)Nc1ccc(S(=O)(=O)N(C)C)cc1)c1ccc(Cl)cc1 (configuration not stated)	29.5	2 (active)	4 (active)	4 (active)	0.955 (active)	0.85 (active)	1 (active)
CC(C)(C)CN1C(=O)C(c2ccccc2)(c2ccccc2)N=C1N	88.6	0 (inactive)	0 (inactive)	0 (inactive)	0.1 (inactive)	0.135 (inactive)	0.273 (inactive)
CNc1snc(C)c1C(=O)NCCOc1ccc(OC)cc1	91.3	1 (inactive)	0 (inactive)	0 (inactive)	0.0909 (inactive)	0.15 (inactive)	0.127 (inactive)
CC[C@H](CO)NCCN[C@H](CC)CO	78.3	0 (inactive)	0 (inactive)	0 (inactive)	0.15 (inactive)	0.135 (inactive)	0.278 (inactive)
COc1ccccc1OCCCCn1c(C2CC2)nc2ccccc21	76	0 (inactive)	0 (inactive)	0 (inactive)	0.136 (inactive)	0.2 (inactive)	0.182 (inactive)
NCC(c1cccs1)S(=O)(=O)c1ccccc1 (configuration not stated)	45.2	1 (inactive)	1 (inactive)	2 (active)	0.15 (inactive)	0.05 (inactive)	0.0556 (inactive)
COc1ccc(C2CC(c3cccs3)=NN2C(=O)c2ccco2)cc1OC (configuration not stated)	65.7	0 (inactive)	0 (inactive)	0 (inactive)	0.1 (inactive)	0.135 (inactive)	0.167 (inactive)
